Measurements from the supplement of paper PMC10849652.
Of roughly 7,900 targets only a part is listed; those with a hit were picked by preference. About 0.6% of all pairs of compound and target were hits.

How the values were obtained:
Assay in all cases: log2 fold change, soluble protein after heating vs DMSO (PISA); higher = thermal stabilisation; K562 cells, 10 uM, 30 min; active = over 0.2 and 3.5 SD of the protein, either way, in both replicates (recomputed)
[1] = compound: COC1=CC=C(C=C1)CN2C=CC3=C2C=C(C=C3)C(=O)NO
How it was run: (§1)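 K562 cells (2×10^6 cells/mL) were treated with 10 μM compound for 30 min, and aliquots were heated for 3 min over 48°C-58°C. Pooled aliquots were extracted in PBS with 0.5% NP-40 at 4°C, and the supernatant after 21,000xg for 90 min was measured by TMTpro 16plex LC-MS/MS with channel sums equalised. Reported thermal stability, relative to control samples and from duplicates, is a log2 fold change.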

filanesib = compound: CON(C)C(=O)N1N=C(c2cc(F)ccc2F)S[C@@]1(CCCN)c1ccccc1 [filanesib]
How it was run: as §1

zotarolimus = compound: CO[C@H]1C[C@@H]2CC[C@@H](C)[C@@](O)(O2)C(=O)C(=O)N2CCCC[C@H]2C(=O)O[C@H]([C@H](C)C[C@@H]2CC[C@H](n3cnnn3)[C@H](OC)C2)CC(=O)[C@H](C)/C=C(\C)[C@@H](O)[C@@H](OC)C(=O)[C@H](C)C[C@H](C)/C=C/C=C/C=C/1C [zotarolimus]
How it was run: as §1

idasanutlin = compound: COc1cc(C(=O)O)ccc1NC(=O)[C@@H]1N[C@@H](CC(C)(C)C)[C@](C#N)(c2ccc(Cl)cc2F)[C@H]1c1cccc(Cl)c1F [idasanutlin]
How it was run: as §1

alisertib = compound: COc1cc(Nc2ncc3c(n2)-c2ccc(Cl)cc2C(c2c(F)cccc2OC)=NC3)ccc1C(=O)O [alisertib]
How it was run: as §1

[2] = compound: COc1cc2nc(-c3cc(F)ccc3O)nc(N[C@@H]3CNC[C@H]3C(C)(C)O)c2cc1OC
How it was run: as §1

gefitinib = compound: COc1cc2ncnc(Nc3ccc(F)c(Cl)c3)c2cc1OCCCN1CCOCC1 [gefitinib]
How it was run: as §1

[3] = compound: COc1cccc2cc(-c3nc([C@H]4CC[C@H](C(=O)O)CC4)n4ncnc(N)c34)[nH]c12
How it was run: as §1

lapatinib = compound: CS(=O)(=O)CCNCc1ccc(-c2ccc3ncnc(Nc4ccc(OCc5cccc(F)c5)c(Cl)c4)c3c2)o1 [lapatinib]
How it was run: as §1

pictilisib = compound: CS(=O)(=O)N1CCN(Cc2cc3nc(-c4cccc5[nH]ncc45)nc(N4CCOCC4)c3s2)CC1 [pictilisib]
How it was run: as §1

Measured: log2 fold change

RBBP6 (UniProt Q7Z6E9)
inactive: [1] 0.101 | zotarolimus -0.052 | idasanutlin 0.089 | alisertib 0.044 | [2] -0.099 | gefitinib -0.02 | [3] 0.146 | lapatinib 0.101 | pictilisib 0.016
active: filanesib 0.468

RHEB (UniProt Q15382)
Chain of UniProt Q15382 (Q15382 whole entry, looked up): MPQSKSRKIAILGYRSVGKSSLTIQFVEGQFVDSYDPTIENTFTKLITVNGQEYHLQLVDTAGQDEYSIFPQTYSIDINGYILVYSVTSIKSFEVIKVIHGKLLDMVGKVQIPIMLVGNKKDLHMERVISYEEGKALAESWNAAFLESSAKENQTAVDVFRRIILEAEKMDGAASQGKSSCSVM
inactive: [1] -0.007 | filanesib -0.08 | zotarolimus 0.016 | idasanutlin -0.049 | alisertib -0.03 | [2] 0.032 | gefitinib 0.015 | [3] 0.057 | lapatinib 0.005 | pictilisib 0.029

SASH1 (UniProt O94885)
inactive: [1] -0.059 | filanesib -0.074 | zotarolimus -0.04 | idasanutlin -0.05 | alisertib 0.009 | [2] -0.161 | gefitinib 0.015 | [3] -0.015 | lapatinib -0.013 | pictilisib 0.073

SAAL1 (UniProt Q96ER3)
Chain of UniProt Q96ER3 (Q96ER3 whole entry, looked up): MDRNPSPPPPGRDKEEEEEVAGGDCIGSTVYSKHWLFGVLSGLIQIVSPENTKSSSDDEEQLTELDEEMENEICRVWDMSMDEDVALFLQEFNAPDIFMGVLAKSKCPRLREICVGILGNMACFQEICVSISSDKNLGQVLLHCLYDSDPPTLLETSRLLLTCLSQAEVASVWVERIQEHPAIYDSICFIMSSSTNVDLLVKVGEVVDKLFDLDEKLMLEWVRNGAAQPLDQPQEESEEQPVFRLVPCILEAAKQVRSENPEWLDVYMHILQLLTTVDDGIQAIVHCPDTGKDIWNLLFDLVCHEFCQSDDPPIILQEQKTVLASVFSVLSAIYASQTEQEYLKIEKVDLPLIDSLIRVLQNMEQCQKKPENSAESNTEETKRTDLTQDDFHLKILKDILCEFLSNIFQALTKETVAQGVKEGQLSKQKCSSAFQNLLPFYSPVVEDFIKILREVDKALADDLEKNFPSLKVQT
inactive: [1] -0.179 | filanesib -0.032 | zotarolimus 0.016 | idasanutlin -0.11 | alisertib -0.067 | [2] 0.214 | gefitinib -0.055 | [3] 0.018 | lapatinib -0.002 | pictilisib -0.018

RSL1D1 (UniProt O76021)
inactive: [1] -0.094 | filanesib 0.543 | zotarolimus 0.055 | idasanutlin 0.363 | alisertib -0.202 | [2] 0.181 | gefitinib -0.031 | [3] -0.065 | lapatinib 0.181 | pictilisib -0.013

RNPS1 (UniProt Q15287)
inactive: [1] 0.062 | filanesib 0.13 | zotarolimus -0.014 | idasanutlin 0.274 | alisertib 0.024 | [2] -0.073 | gefitinib 0.04 | [3] -0.005 | lapatinib 0.075 | pictilisib -0.001

RPS15 (UniProt P62841)
inactive: [1] 0.086 | filanesib 0.192 | zotarolimus -0.082 | idasanutlin 0.049 | alisertib -0.107 | [2] 0.027 | gefitinib 0.008 | [3] -0.147 | lapatinib -0.01 | pictilisib -0.054

RAD50 isoform 2 (UniProt Q92878)
Chain of UniProt Q92878 (Q92878 whole entry, looked up): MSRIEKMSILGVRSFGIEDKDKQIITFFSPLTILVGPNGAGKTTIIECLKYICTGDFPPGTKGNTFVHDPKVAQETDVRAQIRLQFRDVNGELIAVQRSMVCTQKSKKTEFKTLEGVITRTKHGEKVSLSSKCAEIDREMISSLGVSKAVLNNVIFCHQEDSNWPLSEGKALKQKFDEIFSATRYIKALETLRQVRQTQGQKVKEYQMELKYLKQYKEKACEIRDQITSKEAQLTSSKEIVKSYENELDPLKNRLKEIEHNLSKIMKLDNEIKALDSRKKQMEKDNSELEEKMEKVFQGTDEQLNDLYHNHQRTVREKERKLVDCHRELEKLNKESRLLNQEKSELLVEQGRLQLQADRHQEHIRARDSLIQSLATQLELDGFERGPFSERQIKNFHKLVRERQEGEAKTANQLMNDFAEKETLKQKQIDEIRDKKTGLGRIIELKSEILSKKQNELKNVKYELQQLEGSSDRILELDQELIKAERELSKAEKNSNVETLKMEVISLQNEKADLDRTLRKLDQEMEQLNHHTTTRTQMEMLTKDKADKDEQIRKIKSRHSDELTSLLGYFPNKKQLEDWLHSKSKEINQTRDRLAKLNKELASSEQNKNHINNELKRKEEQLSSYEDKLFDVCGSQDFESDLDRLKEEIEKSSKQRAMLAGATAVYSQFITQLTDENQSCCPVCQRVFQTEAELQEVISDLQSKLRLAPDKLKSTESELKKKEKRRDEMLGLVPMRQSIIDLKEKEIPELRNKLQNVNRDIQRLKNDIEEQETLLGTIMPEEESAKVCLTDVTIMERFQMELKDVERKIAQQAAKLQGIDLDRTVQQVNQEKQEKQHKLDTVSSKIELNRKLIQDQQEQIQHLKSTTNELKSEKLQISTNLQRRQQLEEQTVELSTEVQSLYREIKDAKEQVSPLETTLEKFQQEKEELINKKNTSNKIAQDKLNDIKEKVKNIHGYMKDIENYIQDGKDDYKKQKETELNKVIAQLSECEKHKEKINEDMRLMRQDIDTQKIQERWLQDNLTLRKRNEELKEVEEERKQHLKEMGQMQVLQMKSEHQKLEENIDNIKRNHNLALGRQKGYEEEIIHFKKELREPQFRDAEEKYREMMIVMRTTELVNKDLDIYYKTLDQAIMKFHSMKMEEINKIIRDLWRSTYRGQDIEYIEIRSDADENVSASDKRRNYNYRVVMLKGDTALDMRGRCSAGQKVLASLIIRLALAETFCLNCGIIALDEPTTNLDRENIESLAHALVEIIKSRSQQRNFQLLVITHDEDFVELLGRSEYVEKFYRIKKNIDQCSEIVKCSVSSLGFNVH
inactive: [1] -0.002 | filanesib 0.008 | zotarolimus 0.036 | idasanutlin -0.016 | alisertib 0 | [2] 0.002 | gefitinib 0.031 | [3] 0.007 | lapatinib -0.002 | pictilisib 0.02

RAB3IL1 (UniProt Q8TBN0)
inactive: [1] -0.006 | filanesib -0.003 | zotarolimus -0.023 | idasanutlin 0 | alisertib -0.115 | [2] 0.07 | gefitinib 0.033 | [3] 0.038 | lapatinib 0.001 | pictilisib -0.019

SIK3 (UniProt H0Y4E8)
inactive: [1] -0.015 | filanesib 0.085 | zotarolimus -0.073 | idasanutlin -0.065 | alisertib -0.018 | [2] 0.077 | gefitinib -0.026 | [3] 0.466 | lapatinib 0.036 | pictilisib -0.007

RAB3GAP2 (UniProt Q9H2M9)
Chain of UniProt Q9H2M9 (Q9H2M9 whole entry, looked up): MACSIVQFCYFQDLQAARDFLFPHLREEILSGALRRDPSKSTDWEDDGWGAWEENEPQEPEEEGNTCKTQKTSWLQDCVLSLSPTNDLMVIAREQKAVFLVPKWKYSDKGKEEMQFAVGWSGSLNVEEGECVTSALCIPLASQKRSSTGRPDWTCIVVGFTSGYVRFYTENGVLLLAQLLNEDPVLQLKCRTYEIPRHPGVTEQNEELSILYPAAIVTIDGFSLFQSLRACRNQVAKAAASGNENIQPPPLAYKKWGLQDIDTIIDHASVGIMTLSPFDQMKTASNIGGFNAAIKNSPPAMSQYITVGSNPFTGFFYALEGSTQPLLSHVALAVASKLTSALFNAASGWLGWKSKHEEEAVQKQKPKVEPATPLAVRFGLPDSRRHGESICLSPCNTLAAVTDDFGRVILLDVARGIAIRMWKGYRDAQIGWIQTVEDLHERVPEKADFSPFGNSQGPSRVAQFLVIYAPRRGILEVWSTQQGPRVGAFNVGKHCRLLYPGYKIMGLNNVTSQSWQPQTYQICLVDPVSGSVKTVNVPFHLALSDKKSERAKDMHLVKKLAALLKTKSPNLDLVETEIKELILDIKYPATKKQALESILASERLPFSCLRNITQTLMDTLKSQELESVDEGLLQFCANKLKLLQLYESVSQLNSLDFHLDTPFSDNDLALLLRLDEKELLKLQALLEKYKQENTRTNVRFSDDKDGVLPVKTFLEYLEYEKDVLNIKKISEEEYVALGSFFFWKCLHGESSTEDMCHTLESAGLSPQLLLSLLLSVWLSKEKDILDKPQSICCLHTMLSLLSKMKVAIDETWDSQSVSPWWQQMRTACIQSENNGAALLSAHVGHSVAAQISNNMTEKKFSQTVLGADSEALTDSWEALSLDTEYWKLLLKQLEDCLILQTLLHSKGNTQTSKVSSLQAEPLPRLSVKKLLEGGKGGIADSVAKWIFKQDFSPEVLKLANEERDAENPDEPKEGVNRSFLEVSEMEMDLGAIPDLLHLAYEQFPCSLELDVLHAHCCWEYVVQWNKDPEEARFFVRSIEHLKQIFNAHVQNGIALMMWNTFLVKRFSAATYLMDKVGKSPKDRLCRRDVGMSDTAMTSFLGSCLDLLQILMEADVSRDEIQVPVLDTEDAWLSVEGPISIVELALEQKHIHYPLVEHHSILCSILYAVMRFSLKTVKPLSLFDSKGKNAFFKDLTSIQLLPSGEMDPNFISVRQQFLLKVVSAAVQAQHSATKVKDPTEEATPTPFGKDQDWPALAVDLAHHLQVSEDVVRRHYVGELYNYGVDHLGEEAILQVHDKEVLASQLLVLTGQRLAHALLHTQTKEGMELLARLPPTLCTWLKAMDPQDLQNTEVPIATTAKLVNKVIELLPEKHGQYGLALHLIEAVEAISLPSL
inactive: [1] 0 | filanesib 0.049 | zotarolimus 0.101 | idasanutlin 0.01 | alisertib -0.056 | [2] 0.009 | gefitinib 0.017 | [3] -0.103 | lapatinib 0.038 | pictilisib -0.027

RALA (UniProt P11233)
Chain of UniProt P11233 (P11233 whole entry, looked up): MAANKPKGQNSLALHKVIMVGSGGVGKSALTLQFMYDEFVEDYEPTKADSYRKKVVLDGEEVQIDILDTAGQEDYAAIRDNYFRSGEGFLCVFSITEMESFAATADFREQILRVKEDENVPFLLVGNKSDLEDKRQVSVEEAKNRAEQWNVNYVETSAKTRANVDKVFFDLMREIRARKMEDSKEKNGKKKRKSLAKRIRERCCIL
inactive: filanesib -0.025 | zotarolimus 0.035 | idasanutlin -0.019 | alisertib -0.066 | [2] -0.066 | gefitinib 0.004 | [3] 0.053 | lapatinib 0.025 | pictilisib -0.099
active: [1] 0.348

SH3GLB2 (UniProt Q9NR46)
inactive: [1] 0.016 | filanesib 0.085 | zotarolimus 0.052 | idasanutlin 0.061 | alisertib -0.011 | [2] -0.034 | gefitinib -0.004 | [3] -0.018 | lapatinib -0.04 | pictilisib 0.025

SCD (UniProt O00767)
Chain of UniProt O00767 (O00767 whole entry, looked up): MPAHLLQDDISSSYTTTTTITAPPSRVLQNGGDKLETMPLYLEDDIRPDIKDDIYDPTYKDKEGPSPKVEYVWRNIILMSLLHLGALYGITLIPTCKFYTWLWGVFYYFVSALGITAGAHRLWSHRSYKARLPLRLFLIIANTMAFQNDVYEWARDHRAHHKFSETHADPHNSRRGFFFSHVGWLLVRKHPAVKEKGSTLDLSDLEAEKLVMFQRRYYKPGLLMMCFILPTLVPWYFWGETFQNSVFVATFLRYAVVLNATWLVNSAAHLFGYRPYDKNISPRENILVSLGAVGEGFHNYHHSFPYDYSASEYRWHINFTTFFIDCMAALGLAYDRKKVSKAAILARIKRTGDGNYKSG
inactive: filanesib -0.074 | zotarolimus -0.024 | idasanutlin -0.001 | alisertib 0.014 | [2] -0.054 | gefitinib 0.019 | [3] 0.048 | lapatinib -0.017 | pictilisib -0.053
active: [1] -0.458

RNF2 (UniProt Q99496)
inactive: [1] -0.104 | filanesib 0.023 | zotarolimus 0 | idasanutlin -0.01 | alisertib -0.105 | [2] -0.04 | gefitinib 0.106 | [3] 0.039 | lapatinib 0.011 | pictilisib 0.099

RPS3 (UniProt P23396)
inactive: [1] -0.093 | filanesib 0.102 | zotarolimus -0.023 | idasanutlin 0.055 | alisertib -0.05 | [2] -0.027 | gefitinib -0.056 | [3] -0.149 | lapatinib 0.053 | pictilisib -0.059

RBM4 (UniProt Q9BWF3)
inactive: [1] -0.071 | filanesib 0.065 | zotarolimus 0.035 | idasanutlin 0.051 | alisertib 0.038 | [2] -0.036 | gefitinib -0.04 | [3] -0.038 | lapatinib 0.024 | pictilisib 0.005

RPS18 (UniProt P62269)
inactive: [1] -0.157 | filanesib 0.118 | zotarolimus 0.012 | idasanutlin 0.046 | alisertib -0.015 | [2] -0.021 | gefitinib -0.013 | [3] -0.109 | lapatinib 0.065 | pictilisib -0.107

RBM8A (UniProt Q9Y5S9)
inactive: [1] -0.061 | filanesib 0.028 | zotarolimus -0.018 | idasanutlin -0.01 | alisertib -0.024 | [2] 0.094 | gefitinib 0.038 | [3] -0.029 | lapatinib -0.028 | pictilisib -0.013

REL (UniProt Q04864)
inactive: [1] -0.006 | filanesib 0.051 | zotarolimus 0.004 | idasanutlin 0.033 | alisertib 0.068 | [2] 0.062 | gefitinib 0.148 | [3] -0.086 | lapatinib -0.031 | pictilisib -0.243

RAF1 isoform 2 (UniProt P04049)
Chain of UniProt P04049 (P04049 whole entry, looked up): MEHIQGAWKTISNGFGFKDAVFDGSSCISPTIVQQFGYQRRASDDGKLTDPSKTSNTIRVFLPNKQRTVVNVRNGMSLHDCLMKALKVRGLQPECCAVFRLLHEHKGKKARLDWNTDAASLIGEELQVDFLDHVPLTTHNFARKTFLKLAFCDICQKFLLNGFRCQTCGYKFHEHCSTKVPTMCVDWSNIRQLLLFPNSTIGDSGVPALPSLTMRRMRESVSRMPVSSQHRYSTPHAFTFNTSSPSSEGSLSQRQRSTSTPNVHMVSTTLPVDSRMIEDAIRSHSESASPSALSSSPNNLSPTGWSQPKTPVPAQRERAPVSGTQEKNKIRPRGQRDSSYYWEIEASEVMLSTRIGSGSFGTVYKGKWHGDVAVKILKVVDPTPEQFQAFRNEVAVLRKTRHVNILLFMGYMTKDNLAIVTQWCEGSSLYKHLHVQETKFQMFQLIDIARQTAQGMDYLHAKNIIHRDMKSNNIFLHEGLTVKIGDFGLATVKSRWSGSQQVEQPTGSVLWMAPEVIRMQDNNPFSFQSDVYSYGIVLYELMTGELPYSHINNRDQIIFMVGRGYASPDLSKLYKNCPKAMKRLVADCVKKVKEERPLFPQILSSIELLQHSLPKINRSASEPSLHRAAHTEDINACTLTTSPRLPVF
inactive: [1] 0.035 | filanesib 0.085 | zotarolimus -0.024 | idasanutlin -0.102 | alisertib 0.139 | [2] -0.246 | [3] -0.067 | lapatinib 0.051 | pictilisib 0.207

RNF220 (UniProt Q5VTB9)
inactive: [1] -0.004 | filanesib 0.108 | zotarolimus 0.062 | idasanutlin -0.006 | alisertib -0.062 | [2] 0.047 | gefitinib -0.032 | [3] 0.002 | lapatinib -0.006 | pictilisib 0.068

RELA (UniProt Q04206)
inactive: [1] 0.025 | filanesib -0.002 | zotarolimus 0.024 | idasanutlin -0.039 | alisertib -0.028 | [2] -0.031 | gefitinib 0.023 | [3] 0.005 | lapatinib 0.012 | pictilisib -0.007

SDCBP (UniProt O00560)
Chain of UniProt O00560 (O00560 whole entry, looked up): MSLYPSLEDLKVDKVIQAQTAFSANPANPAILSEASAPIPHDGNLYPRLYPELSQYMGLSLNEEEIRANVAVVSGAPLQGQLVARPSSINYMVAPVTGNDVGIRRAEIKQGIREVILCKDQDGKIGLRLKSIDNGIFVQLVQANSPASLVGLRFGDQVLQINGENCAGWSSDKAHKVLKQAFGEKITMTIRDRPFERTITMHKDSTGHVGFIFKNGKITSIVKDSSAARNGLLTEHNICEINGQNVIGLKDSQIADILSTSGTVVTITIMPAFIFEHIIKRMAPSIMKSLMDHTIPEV
inactive: [1] -0.022 | filanesib -0.154 | zotarolimus 0.1 | idasanutlin 0.101 | alisertib -0.04 | [2] -0.152 | gefitinib -0.043 | [3] -0.022 | lapatinib 0.005 | pictilisib -0.05

RFC3 (UniProt P40938)
inactive: [1] 0.125 | filanesib -0.046 | zotarolimus -0.026 | idasanutlin -0.088 | alisertib -0.021 | [2] -0.042 | gefitinib 0.008 | [3] 0.024 | lapatinib 0.037 | pictilisib 0.035

RAVER1 (UniProt E9PAU2)
inactive: [1] 0.032 | filanesib -0.244 | zotarolimus 0.258 | idasanutlin 0.024 | alisertib 0.372 | [2] -0.898 | gefitinib 0.082 | [3] -0.099 | lapatinib 0.049 | pictilisib -0.002

SHROOM2 (UniProt Q13796)
inactive: [1] 0.417 | filanesib 0.066 | zotarolimus 0.02 | idasanutlin -0.045 | alisertib -0.027 | [2] 0.237 | gefitinib 0.056 | [3] 0.009 | lapatinib -0.188 | pictilisib 0.226

RALY (UniProt Q9UKM9)
inactive: [1] -0.038 | filanesib 0.216 | zotarolimus 0.055 | alisertib 0.041 | [2] -0.152 | gefitinib -0.099 | [3] -0.148 | lapatinib 0.22 | pictilisib -0.02
active: idasanutlin 0.72

RAD51 (UniProt Q06609)
inactive: [1] -0.057 | filanesib 0.003 | zotarolimus -0.034 | idasanutlin -0.072 | alisertib 0.041 | [2] -0.022 | gefitinib -0.07 | [3] 0.012 | lapatinib -0.024 | pictilisib -0.02
